In PubChem BioAssay (NCI):
About 83,000 compounds went through this panel and 20% of them were active in at least one assay; those are over-represented in the sample as a whole.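 Each cell line was grown in a 96-well plate and treated with one concentration of compound for 48 hours. Values below 10 were considered active.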 The source made the active and inactive calls.

What was measured:
Assay in all cases: NCI-60 one-dose screen, 48 h (100 = growth as untreated, 0 = no growth, -100 = all killed)
Conditions in all cases: 10 µM unless noted
DU-145 prostate = tested on: DU-145 prostate
K-562 leukemia = tested on: K-562 leukemia
MALME-3M melanoma = tested on: MALME-3M melanoma
MDA-MB-231 breast = tested on: MDA-MB-231 breast
RXF 393 renal = tested on: RXF 393 renal
SF-268 CNS = tested on: SF-268 CNS
SF-295 CNS = tested on: SF-295 CNS
SF-539 CNS = tested on: SF-539 CNS
UACC-257 melanoma = tested on: UACC-257 melanoma
M14 melanoma = tested on: M14 melanoma
HCT-15 colon = tested on: HCT-15 colon
HT29 colon = tested on: HT29 colon
SNB-75 CNS = tested on: SNB-75 CNS
SNB-19 CNS = tested on: SNB-19 CNS
U251 CNS = tested on: U251 CNS
PC-3 prostate = tested on: PC-3 prostate
SK-MEL-5 melanoma = tested on: SK-MEL-5 melanoma
UACC-62 melanoma = tested on: UACC-62 melanoma
LOX IMVI melanoma = tested on: LOX IMVI melanoma
SK-MEL-28 melanoma = tested on: SK-MEL-28 melanoma

Measured: growth

O=C(NC(Cc1nnc2n(Cc3ccccc3)c(=O)c3c4c(sc3n12)CCCC4)c1ccccc1)c1ccccc1 (centres undefined)
inactive: DU-145 prostate 115% | K-562 leukemia 91% | MALME-3M melanoma 103% | MDA-MB-231 breast 94% | RXF 393 renal 79.4% | SF-268 CNS 89.5% | SF-295 CNS 108% | SF-539 CNS 111% | UACC-257 melanoma 101% | M14 melanoma 86.9% | HCT-15 colon 138% | HT29 colon 106% | SNB-75 CNS 81.3% | SNB-19 CNS 99.1% | U251 CNS 111% | PC-3 prostate 96.7% | SK-MEL-5 melanoma 96.1% | UACC-62 melanoma 85.9% | LOX IMVI melanoma 109% | SK-MEL-28 melanoma 110%

CC1(C)N=C(N)N=C(N)N1c1cccc(CCc2ccccc2)c1
inactive: DU-145 prostate 37.3% | K-562 leukemia 23.1% | MALME-3M melanoma 79.1% | MDA-MB-231 breast 68.9% | RXF 393 renal 78.5% | SF-268 CNS 32.4% | SF-295 CNS 41.9% | SF-539 CNS 23% | UACC-257 melanoma 39.3% | M14 melanoma 55.4% | HCT-15 colon 85.8% | HT29 colon 14.3% | SNB-75 CNS 63% | SNB-19 CNS 31.3% | U251 CNS 38.1% | PC-3 prostate 34.6% | SK-MEL-5 melanoma 12% | UACC-62 melanoma 24.7% | LOX IMVI melanoma 24% | SK-MEL-28 melanoma 46.3%

C/C(=N\O)[C@@H]1CC[C@]2(CO)CC[C@]3(C)[C@H](CC[C@@H]4[C@@]5(C)CCCNC(C)(C)[C@@H]5CC[C@]43C)[C@@H]12
inactive: DU-145 prostate 95% | MALME-3M melanoma 95.4% | MDA-MB-231 breast 90.9% | RXF 393 renal 80.8% | SF-268 CNS 84.7% | SF-295 CNS 92.5% | SF-539 CNS 93.3% | UACC-257 melanoma 97.6% | M14 melanoma 87% | HCT-15 colon 83.6% | HT29 colon 24.5% | SNB-75 CNS 68.9% | SNB-19 CNS 89.4% | U251 CNS 61.4% | PC-3 prostate 60.6% | SK-MEL-5 melanoma 84.1% | UACC-62 melanoma 90.5% | LOX IMVI melanoma 77.6% | SK-MEL-28 melanoma 93.2%
active: K-562 leukemia 2.56%

CCN1CCN(C(=O)[C@]23CC[C@@H](C)[C@H](C)[C@@H]2C2=CC[C@@H]4[C@@]5(C)C/C(=C/c6cccnc6)C(=O)C(C)(C)[C@@H]5CC[C@@]4(C)[C@]2(C)CC3)CC1
inactive: DU-145 prostate 48% | MALME-3M melanoma 12% | MDA-MB-231 breast 34.7% | SF-268 CNS 51% | SF-295 CNS 37.3% | UACC-257 melanoma 26% | M14 melanoma 40.9% | HCT-15 colon 15.2% | HT29 colon 12.1% | SNB-75 CNS 27.6% | SNB-19 CNS 45.9% | U251 CNS 27.9% | PC-3 prostate 16.7% | UACC-62 melanoma 33.8% | LOX IMVI melanoma 14.9% | SK-MEL-28 melanoma 37.4%
active: K-562 leukemia 6.46% | RXF 393 renal 3.08% | SF-539 CNS 8.77%

CCN1C(=O)N(CC)C2C1NN=c1s/c(=C3\C(=O)N(CC(C)C)c4ccccc43)c(=O)n12 (centres undefined)
active: SF-295 CNS 6.8% | SF-539 CNS -23.5% | HT29 colon 2.25%
inactive: DU-145 prostate 10.4% | K-562 leukemia 10.5% | MALME-3M melanoma 59.6% | MDA-MB-231 breast 12.3% | RXF 393 renal 21.9% | SF-268 CNS 54.9% | UACC-257 melanoma 65.5% | M14 melanoma 18.8% | HCT-15 colon 12.5% | SNB-75 CNS 14.9% | SNB-19 CNS 28% | U251 CNS 12.1% | PC-3 prostate 27.7% | UACC-62 melanoma 27.7% | LOX IMVI melanoma 24.7%

COc1ccccc1N(C(C)=O)C1=C(Cl)C(=O)c2ccccc2C1=O
inactive: DU-145 prostate 38.1% | MALME-3M melanoma 43.3% | MDA-MB-231 breast 10.5% | SF-268 CNS 30.1% | M14 melanoma 11.7% | SNB-75 CNS 24.8% | SNB-19 CNS 34% | SK-MEL-28 melanoma 21.2%
active: K-562 leukemia -13.2% | RXF 393 renal -29.1% | SF-295 CNS -36% | SF-539 CNS -30.9% | UACC-257 melanoma -7.02% | HCT-15 colon 4.27% | HT29 colon 6.98% | U251 CNS 8.36% | PC-3 prostate 3.3% | UACC-62 melanoma -35.3% | LOX IMVI melanoma 4.88%

COc1ccc(/C(C)=C(/c2ccc(OCCCN(C)C)cc2)c2ccc(OC(=O)c3ccccc3)cc2)cc1
active: HT29 colon 9.02% | LOX IMVI melanoma -2.62%
inactive: DU-145 prostate 102% | K-562 leukemia 38.9% | MALME-3M melanoma 83.6% | MDA-MB-231 breast 71.1% | RXF 393 renal 66.7% | SF-268 CNS 77.8% | SF-295 CNS 89.8% | SF-539 CNS 89.1% | UACC-257 melanoma 89.7% | M14 melanoma 66.4% | HCT-15 colon 63% | SNB-75 CNS 105% | SNB-19 CNS 94.8% | U251 CNS 68.2% | PC-3 prostate 73.4% | UACC-62 melanoma 88.7% | SK-MEL-28 melanoma 85.2%

COc1ccc(Nc2ncccc2/C=C/C(=O)c2cc(OC)c(OC)c(OC)c2)cc1
active: DU-145 prostate 6.98% | K-562 leukemia -26.3% | MALME-3M melanoma -5.45% | RXF 393 renal -61% | SF-268 CNS -33.2% | SF-539 CNS -51.1% | UACC-257 melanoma -89.7% | M14 melanoma -53.4% | HCT-15 colon -57.2% | HT29 colon -66.8% | U251 CNS -95.8% | PC-3 prostate -15.1% | SK-MEL-5 melanoma -25.8% | UACC-62 melanoma -24% | LOX IMVI melanoma -63.6% | SK-MEL-28 melanoma -77%
inactive: MDA-MB-231 breast 17.3% | SF-295 CNS 17% | SNB-75 CNS 21.4% | SNB-19 CNS 33.4%

C=C(C)[C@@H]1CC[C@]2(C)[C@H](CC=C3[C@@H]4CC(C)(C)CC[C@]4(CO)CC[C@]32C)[C@@]1(C)CCCN
inactive: DU-145 prostate 44% | MDA-MB-231 breast 27% | RXF 393 renal 31.6% | SF-268 CNS 67.6% | SF-295 CNS 90.6% | SNB-75 CNS 39.7% | SNB-19 CNS 79.5% | PC-3 prostate 21.3% | SK-MEL-5 melanoma 55.4% | UACC-62 melanoma 98.8%
active: K-562 leukemia -47.7% | MALME-3M melanoma -45.7% | SF-539 CNS -61.5% | UACC-257 melanoma -85.2% | M14 melanoma -65.5% | HCT-15 colon -71.6% | HT29 colon -52.8% | U251 CNS -86.8% | LOX IMVI melanoma -97.2% | SK-MEL-28 melanoma -88.4%

Nc1c(C(=O)Nc2cccc(Cl)c2)sc2nc3c(cc12)CCCC3
inactive: DU-145 prostate 104% | K-562 leukemia 48.3% | MALME-3M melanoma 102% | MDA-MB-231 breast 93.3% | RXF 393 renal 103% | SF-268 CNS 102% | SF-295 CNS 91.6% | SF-539 CNS 86.9% | UACC-257 melanoma 79.1% | M14 melanoma 78.6% | HCT-15 colon 78.8% | HT29 colon 68.2% | SNB-75 CNS 101% | SNB-19 CNS 92.2% | U251 CNS 89.3% | PC-3 prostate 80.2% | SK-MEL-5 melanoma 88.2% | UACC-62 melanoma 70.2% | LOX IMVI melanoma 93% | SK-MEL-28 melanoma 91.1%

Clc1ccccc1-c1cnn2cc(-c3ccccc3)cnc12
inactive: DU-145 prostate 87.6% | K-562 leukemia 67.3% | MALME-3M melanoma 89.9% | MDA-MB-231 breast 72.4% | RXF 393 renal 87.6% | SF-268 CNS 85.6% | SF-295 CNS 82.9% | SF-539 CNS 81.3% | UACC-257 melanoma 86.3% | M14 melanoma 91.5% | HCT-15 colon 70.1% | HT29 colon 73.4% | SNB-75 CNS 74.2% | SNB-19 CNS 71% | U251 CNS 82.9% | PC-3 prostate 86.4% | UACC-62 melanoma 65.9% | LOX IMVI melanoma 94.6% | SK-MEL-28 melanoma 88.3%

CN1C(=O)/C(=C2\SC(=Nc3ccccc3)N(Nc3ccccc3)C2=O)c2ccccc21
inactive: DU-145 prostate 109% | K-562 leukemia 99.5% | MALME-3M melanoma 110% | MDA-MB-231 breast 91.4% | RXF 393 renal 109% | SF-268 CNS 95.4% | SF-295 CNS 105% | SF-539 CNS 94.9% | UACC-257 melanoma 106% | M14 melanoma 101% | HCT-15 colon 105% | HT29 colon 119% | SNB-75 CNS 78.9% | SNB-19 CNS 95.9% | U251 CNS 100% | PC-3 prostate 86.6% | SK-MEL-5 melanoma 99.3% | UACC-62 melanoma 81.3% | LOX IMVI melanoma 93.5% | SK-MEL-28 melanoma 105%

N#Cc1cncc(-c2ccc3ncnc(Nc4cccc(Cl)c4)c3c2)c1
inactive: DU-145 prostate 63.4% | K-562 leukemia 87% | MALME-3M melanoma 76.8% | MDA-MB-231 breast 66.6% | RXF 393 renal 45.9% | SF-268 CNS 68.5% | SF-295 CNS 76% | SF-539 CNS 78% | UACC-257 melanoma 72.6% | M14 melanoma 83.8% | HCT-15 colon 77.9% | HT29 colon 66.8% | SNB-75 CNS 65.5% | SNB-19 CNS 63.3% | U251 CNS 62.1% | PC-3 prostate 63.5% | SK-MEL-5 melanoma 75.4% | UACC-62 melanoma 81.7% | LOX IMVI melanoma 91.1% | SK-MEL-28 melanoma 81.8%

Fc1ccc2[nH]cc(-c3nc(-c4c[nH]c5ccncc45)cs3)c2c1
active: DU-145 prostate -0.992% | K-562 leukemia -41.7% | MALME-3M melanoma -85.3% | MDA-MB-231 breast -59.8% | RXF 393 renal -84.6% | SF-268 CNS -31.5% | SF-295 CNS -74.1% | SF-539 CNS -92.6% | UACC-257 melanoma -67.8% | M14 melanoma -66.4% | HCT-15 colon -50% | HT29 colon -62.9% | SNB-75 CNS -31.6% | SNB-19 CNS -48.4% | U251 CNS -81.8% | PC-3 prostate 7.43% | SK-MEL-5 melanoma -94.6% | UACC-62 melanoma -75.3% | LOX IMVI melanoma -92.3% | SK-MEL-28 melanoma -92.1%
